Screening results (PubChem)
DT40 TDP1 no CPT: qHTS for Inhibitors of human tyrosyl-DNA phosphodiesterase 1 (TDP1): qHTS in cells in absence of CPT; DT40 Tdp1-/- hTDP1 cells, no CPT, ATP luminescence, 48 h; AID 686978, 2013; Potency, µM (titrated, usually from 46.2 µM), for inactives: top-dose activity change, negative = growth inhibition, actives largely listed as inhibitors; actives 15% (n = 420,000); also: potency is read from the fitted curve at half-maximal effect; % is scaled to controls: 0 for no effect and ±100 for the full control effect; nearly all actives have a fitted effect of over 55% in size
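Seeded 400 DT40-hTDP1 cells/well (vehicle DMSO, no 20 nM CPT); pinned compounds; ≥48 hr at 37 °C; CellTiter-Glo luminescence as viability measure.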
HepG2 viability: counter-screen for TGF-b inhibitors: cytotoxicity in HepG2 cells; HepG2 CAGA-GFP viability, ATP luminescence, 18 h; Potency, µM (highest dose often 46.1 µM), for the others: top-dose activity change, negative = cytotoxicity, most hits filed as cytotoxic; actives 0.76% (n = 410,000); also: potency is read from the fitted curve at half-maximal effect
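HepG2 CAGA-GFP cells (1000/well, DMEM with 1% FBS) received compound, then TGF-beta at 500 pg/mL final, and were incubated 18 hours at 37 degrees C. Viability was read by CellTiter-Glo luminescence. Media-only wells were set as complete cell-killing and DMSO as no toxicity.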
IL-1B inflam inh: blocks inflammasome-driven IL-1 beta release; THP-1 LPS/ATP IL-1B secretion, AlphaLISA, 16 h; stronger effect = lower value; activity change, % at 57.5 µM; actives 4.7% (n = 360,000); AID 743279; in the data active = activity change below about -50%; inconclusive = mostly about -30% to -49%; also: % is scaled to controls: 0 for no effect and ±100 for the full control effect
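THP-1 cells pretreated 1 hr with compounds (up to 57.5 uM final), then stimulated with LPS (250 ng/mL final) plus ATP (1.25 mM final); secreted IL-1B measured by AlphaLISA after 16 hr, decreased signal indicating inhibition.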
TDP1 block: TDP1 (human) enzyme inhibition | Q9NUW8 | recombinant TDP1, AlphaScreen DNA substrate cleavage | Potency, µM (titrated, usually from 130 µM), for inactives: top-dose activity change, negative = inhibition, actives largely listed as inhibitors | actives 0.28% (n = 350,000) | AID 485290; also: potency is read from the fitted curve at half-maximal effect; % is scaled to controls: 0 for no effect and ±100 for the full control effect; nearly all actives have a fitted effect of over 40% in size
Target sequence (Q9NUW8 whole entry, looked up): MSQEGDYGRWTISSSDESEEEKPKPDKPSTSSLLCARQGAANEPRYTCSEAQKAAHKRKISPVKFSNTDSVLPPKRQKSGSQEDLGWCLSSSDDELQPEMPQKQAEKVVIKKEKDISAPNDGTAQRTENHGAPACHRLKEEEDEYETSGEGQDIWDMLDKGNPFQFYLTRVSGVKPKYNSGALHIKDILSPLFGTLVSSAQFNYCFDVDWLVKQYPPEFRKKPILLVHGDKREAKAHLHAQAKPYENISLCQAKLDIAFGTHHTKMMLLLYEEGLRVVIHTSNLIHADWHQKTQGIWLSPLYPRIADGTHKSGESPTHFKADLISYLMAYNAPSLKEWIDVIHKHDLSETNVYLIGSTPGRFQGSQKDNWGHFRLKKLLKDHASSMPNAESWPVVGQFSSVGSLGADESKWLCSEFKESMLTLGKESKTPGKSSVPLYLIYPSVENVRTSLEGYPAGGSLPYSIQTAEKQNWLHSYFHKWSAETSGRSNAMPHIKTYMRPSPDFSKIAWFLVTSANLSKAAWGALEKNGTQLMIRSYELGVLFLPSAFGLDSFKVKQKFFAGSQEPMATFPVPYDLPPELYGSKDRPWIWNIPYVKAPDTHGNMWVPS
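Recombinant human Tdp1 (E. coli-expressed, 1 nM final) preincubated with compounds 15 min at room temperature, then 5'-biotin/3'-phosphotyrosine-FITC DNA substrate (15 nM final) added for 5 min. AlphaScreen beads (10 ug/ml final) added 10 min; cleavage lowers signal.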
TDP1 cell CPT: DT40-hTDP1 cell growth loss with CPT. chicken DT40 Tdp1-/-;hTDP1 cells + 20 nM CPT, ATP luminescence, 48 h. actives 12% (n = 420,000). Potency, µM (highest dose often 46.2 µM), without a hit: at the highest dose activity change, negative = growth inhibition, actives largely listed as inhibitors; also: potency is read from the fitted curve at half-maximal effect; % is scaled to controls: 0 for no effect and ±100 for the full control effect; nearly all actives have a fitted effect of over 55% in size
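Chicken DT40 Tdp1-/- cells complemented with human TDP1, 400 cells/well, exposed to compounds plus 20 nM camptothecin for at least 48 h at 37 C; viability read as ATP content by CellTiter-Glo luminescence.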
TGFb inhibitor: inhibitors of TGF-b signaling. HepG2 CAGA-GFP TGF-b/SMAD3 reporter, GFP fluorescence, 18 h; TGF-beta stimulated, 500 pg/mL final. actives 1.2% (n = 410,000). AID 588855. Potency, µM (titrated, usually from 46.1 µM), inactives show at the highest dose activity, negative = inhibition, hits mostly inhibitors; also: potency is read from the fitted curve at half-maximal effect; % is scaled to controls: 0 for no effect and ±100 for the full control effect; nearly all actives have a fitted effect of over 65% in size
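TGF-beta reporter screen: HEPG2 CAGA-GFP, 1% FBS, 500 pg/mL TGF-beta final, 18 h; per-cell GFP summed per well; curves fitted and categorized by class.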
Starred values were filed as active, the others as inactive; u = inconclusive; x = no result shown; [ ] = another dose, or the depositor's remark. A selection: hits, their analogues and other compounds. The true share with any hit is near 19%. Unless noted, calls follow the shape of the dose curve; as a rule, active = well fitted curve in the direction sought with a large enough effect; inconclusive = small, poorly fitted or top-dose-only effect, or another doubt; inactive = no such curve, though single readings can be large; an effect the other way counts as inactive or inconclusive.

SMILES	DT40 TDP1 no CPT	HepG2 viability	IL-1B inflam inh	TDP1 block	TDP1 cell CPT	TGFb inhibitor
CN(C(=O)c1ccc(NC(=O)Cc2ccc(NC(=O)C3CCCN(C(=O)C4CCCCC4)C3)cc2)cc1)C1CCCC1 (centres undefined)	u	-7.3%	19.8	x	u	u
CN(C)C(=O)c1cccc(-c2cnc3c(NC=O)cc(-c4ccc(N(C)C)cc4)cn23)c1	u	-32.1%	0.0	x	18.4µM*	-11.6%
CCN(CC)C(=O)c1cccc(-c2csc(C(O)c3ccc(F)cc3)n2)c1 (centres undefined)	u	-20.3%	11.4	x	14.6µM*	-18.3%
Cc1cccc2c(N3CCCC3)nc(CNS(=O)(=O)c3ccc4ccccc4c3)nc12	u	x	x	x	1.6%[9.04 µM]	x
COc1ccc(OCC(O)CN2CCC(CN3C(=O)c4cccc5cccc(c45)C3=O)CC2)cc1 (centres undefined)	20.6µM*	-51.1%	x	3.1%	13µM*	u
Cc1ccc2c(c1)-c1c(ssc1=S)C(C)(C)N2C(=O)CSC1=NCCS1	u	-4.8%	-66.0*	12.6%	u	-4.4%
CCOC(=O)C1CCN(C(=O)C(C)N(c2ccc(Oc3ccccc3)cc2)S(C)(=O)=O)CC1 (centres undefined)	9.2µM*	-0.9%	12.3	0.0%	11.6µM*	u
COc1ccc(S(=O)(=O)N(CC(=O)Nc2cccnc2)c2ccc(Cl)cc2)cc1	-24.9%	-21.1%	x	x	2.7%	u
CCOC(=O)c1c(C)[nH]c(C(=O)CN(C)CC(=O)Nc2ccccc2C(F)(F)F)c1C	u	-21.8%	16.4	-0.1%[56.1 µM]	-26.3%	-18.0%
O=C(CN1C(=O)/C(=C/c2cccc(Cl)c2)SC1=S)NC1C=CS(=O)(=O)C1 (centres undefined)	16.4µM*	-34.4%	-63.5*	-0.3%	u	u
COCC(=O)N1c2nc(-c3ccco3)nn2C2(CCCCC2)[C@@H]2CCCC[C@@H]21	u	3.1%	x	2.6%	u	0.0%
CC(=O)N1CCC2(CC1)CCN(C(=O)Nc1cccc(C#N)c1)CC2	0.0%	x	x	x	0.8%	x
O=C(Cn1nnc(-c2ccccc2)n1)Nc1ccccc1N1CCOCC1	12.6µM*	-15.8%	u	1.1%	u	-0.7%
COC(=O)c1c(NC(=O)c2ccc(S(=O)(=O)N3CCOCC3)cc2)sc2c1CCN(C)C2	u	-26.4%	-74.6*	5.0%	u	-0.9%
O=C(CCl)Nc1ccc2c(c1)OCO2	u	-52.2%	-97.4*	2.6%	13µM*	-15.2%
Fc1cccc(/C=N/Nc2nccnc2Cl)c1	14.6µM*	-95.8%	0.0	4.6%	11.6µM*	15.5%
COCCCNc1nc2c(S(=O)(=O)c3ccc(C)c(C)c3)nnn2c2ccc(Cl)cc12	u	-12.9%	x	0.0%	u	u
CC1=C(C(N)=O)C(c2ccccc2Br)n2ncnc2N1 (centres undefined)	-1.6%	-1.5%	x	-4.1%	1.8%	31.0%
CC(=O)N1CCCN(Cc2cn(-c3ccc(C)cc3)nc2-c2ccc(F)cc2)CC1	18.4µM*	-10.0%	-77.9*	2.6%	u	u
O=C(N/N=C\c1cc(Br)ccc1O)c1ccc(S(=O)(=O)N2CCCCC2)cc1	2.91µM*	-23.8%	91.3	5.5%	4.11µM*	u
Cn1c(=O)c2c(ncn2CC(O)CNc2ccc(Br)cc2)n(C)c1=O (centres undefined)	u	-27.5%	16.8	7.0%	-25.8%	-20.1%
COc1cc(=O)n2c(c1C(=O)N(C)Cc1nonc1C)CCN(Cc1ccccc1F)CC2	-22.9%	x	x	x	2.5%[9.04 µM]	x
COc1ccc(-c2c3c(=O)n(C)c(=O)n(C)c3c3c(-c4cccc(C)c4)nc4ccccc4n23)cc1	20.6µM*	11.4%	x	0.0%	u	u
Cc1ccc(C#CC[N+]2(CC#Cc3ccc(C)cc3)CCCCC2)cc1	0.0291µM*	-42.1%	-86.0*	3.2%	0.461µM*	20µM*
COc1ccc(/C=C(\C#N)c2nc3ccc(C)cc3[nH]2)cc1Oc1ccc(C(F)(F)F)cc1[N+](=O)[O-]	16.4µM*	-9.1%	51.4	7.8%	u	-0.9%
CC(C)(C)OC(=O)N1CCC(C(=O)Nc2cccc(C(=O)NC3CC3)c2)CC1	-7.2%	3.6%	-9.8	x	-24.0%	0.1%
Cc1c(C(=O)NCC(C)(C)N2CCOCC2)cnn1-c1nccc(-c2cccs2)n1	5.7%	x	x	x	21.1%	x
O=C(Nc1ccc(F)cc1)c1nc[nH]c1C(=O)Nc1ccc([N+](=O)[O-])cc1	14.6µM*	-5.0%	-0.6	3.4%	u	14.3%
